Assay results published in PubChem BioAssay (NCATS).
“And” between values parts separate entries of the source, which are not always exact repeats. Identical values can stand only once. Records with an inconclusive call do not appear. A call without a number means that no potency is given here. The source made the active and inactive calls. The call rests on the fitted dose curve; in most records, active means well fitted curve in the direction sought with a large enough effect; inconclusive means small, poorly fitted or top-dose-only effect, or another doubt; inactive means no such curve, though single readings can be large; an effect the other way counts as inactive or inconclusive.

Experiment: qHTS of pediatric cancer cell lines to identify multiple opportunities for drug repurposing: Primary screen for OHS-50 cells (AID 1347103); further: nearly all actives have a fitted effect of over 40% in size; further: potency means the concentration at half of the fitted maximal effect
Conditions: OHS-50 osteosarcoma viability, CellTiter-Glo luminescence, 48 h; series mostly up to 57.3 µM
Summary of the method: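 Cells (500-1,000/well) rested 5 h, then received compounds for 48 h; metabolically active cells were measured by CellTiter-Glo luminescence. Final concentrations spanned up to 46 µM (MIPE, 11-point) or 0.59 nM-46 µM (NPC, 8-point) in primary screens, 11-point in follow-ups.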

SMILES | Potency
CN1CCC(=C2c3ccccc3C=Cc3ccccc32)CC1 | 13.8 µM (active) and 19.3 µM (active)
O=c1[nH]cc(F)c(=O)[nH]1 | inactive
CCC1(c2ccccc2)C(=O)NCNC1=O | inactive
CC(COc1ccccc1)N(CCCl)Cc1ccccc1 (centres undefined) | 24.3 µM (active)

Experiment: qHTS of pediatric cancer cell lines to identify multiple opportunities for drug repurposing: Primary screen for RD cells (AID 1347104); further: nearly all actives have a fitted effect of over 55% in size
Conditions: RD rhabdomyosarcoma viability, CellTiter-Glo luminescence, 48 h; series mostly up to 46 µM
Summary of the method: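 Primary screen of approved and investigational compounds on cells in growth media at 37 degrees C, 5% CO2. MIPE set at 11-point and NPC set at 8-point dilutions; viability scored by ATP-based luminescence at 48 hours.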

SMILES | Potency
Cc1cn([C@H]2C[C@H](N=[N+]=[N-])[C@@H](CO)O2)c(=O)[nH]c1=O | inactive
CC(C)(Oc1ccc(C2CC2(Cl)Cl)cc1)C(=O)O (centres undefined) | inactive
COc1ccc2c(c1)c(CC(=O)O)c(C)n2C(=O)c1ccc(Cl)cc1 | inactive
CCOC(=O)Nc1ccc(NCc2ccc(F)cc2)nc1N | inactive
C[C@H]1c2cccc(O)c2C(O)=C2C(=O)[C@]3(O)C(O)=C(C(N)=O)C(=O)[C@@H](N(C)C)[C@@H]3[C@@H](O)[C@@H]21 | inactive
NC12CC3CC(CC(C3)C1)C2 | inactive
CN1C(C(=O)Nc2ccccn2)=C(O)c2ccccc2S1(=O)=O | inactive
Nc1nc2c(ncn2COC(CO)CO)c(=O)[nH]1 | inactive
COc1ccccc1OCCNCC(O)COc1cccc2[nH]c3ccccc3c12 (centres undefined) | inactive
Cc1cn([C@H]2C=C[C@@H](CO)O2)c(=O)[nH]c1=O | inactive
COc1ccc2[nH]cc(CCNC(C)=O)c2c1 | inactive
COc1ccccc1OCC(O)CN1CCN(CC(=O)Nc2c(C)cccc2C)CC1 (centres undefined) | inactive
C[C@](N)(Cc1ccc(O)c(O)c1)C(=O)O | inactive
O=c1c(-c2ccc(O)cc2)coc2cc(O)cc(O)c12 | inactive
CC1COc2c(N3CCN(C)CC3)c(F)cc3c(=O)c(C(=O)O)cn1c23 (centres undefined) | inactive
